Bim-Mcl-1 = inhibitors of Bim-Mcl-1 interaction, human | Q07820 | Bead-based flow cytometry, Bim peptide-Mcl-1 binding | inhibition, % at 10 µM | 190,000 compounds, 0.1% hits | AID 1009; in the data active means inhibition above about 40%;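 further: 0% = no compound tracer wells and 100% = peptide blocker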
Target sequence (Q07820 whole entry, looked up): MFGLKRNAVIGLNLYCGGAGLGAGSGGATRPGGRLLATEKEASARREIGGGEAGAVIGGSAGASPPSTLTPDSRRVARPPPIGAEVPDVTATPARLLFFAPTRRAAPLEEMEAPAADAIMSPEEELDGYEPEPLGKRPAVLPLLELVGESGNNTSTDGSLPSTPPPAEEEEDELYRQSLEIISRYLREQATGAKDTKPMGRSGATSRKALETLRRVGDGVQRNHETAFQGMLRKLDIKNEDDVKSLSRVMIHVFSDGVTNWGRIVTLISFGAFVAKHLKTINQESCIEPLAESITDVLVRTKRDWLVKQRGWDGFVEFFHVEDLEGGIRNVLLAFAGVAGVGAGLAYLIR
Mcl1 Noxa PPI = disrupts binding of human Mcl-1 to Noxa peptide; Q07820; TR-FRET Mcl-1/Noxa peptide binding, 2 h; inhibition, % at 21.7 µM; 220,000 compounds, 1.5% hits; AID 1022;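 active means compounds that cut the protein-peptide binding signal by more than 50% relative to plate controls in a single-dose test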;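 further: His-tagged Mcl-1 with rhodamine Noxa BH3 peptide and terbium anti-His antibody; 0% = Mcl-1 plus Noxa peptide wells and 100% = peptide-only wells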
Mcl1-Bid inh = Mcl-1/Bid interaction inhibition. TR-FRET Mcl-1/Bid-Dy647 peptide binding, 1536-well. Q07820. inhibition, % at 21.7 µM. 220,000 compounds, 0.97% hits;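 active means compounds that cut the binding signal by more than half at the single screening dose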;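 further: His-tagged Mcl-1 with europium anti-His antibody binding Bid BH3 peptide; 0% = Mcl-1 plus peptide wells and 100% = peptide-only wells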
Bcl-xL primary = inhibitors of human Bcl-xL; Q07817; GST-Bcl-xL / FITC-Bim BH3 peptide fluorescence polarization; inhibition, % at 10.9 µM; 320,000 compounds, 0.7% hits; AID 2129;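 active means inhibition above the mean of all tested compounds plus 3 SD, cutoff set per campaign, cut at about 30% in these data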;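 further: 0% = DMSO wells and 100% = unlabeled Bim-BH3 peptide competitor; inhibitors lower millipolarization by displacing the labeled peptide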
Target sequence (Q07817 whole entry, looked up): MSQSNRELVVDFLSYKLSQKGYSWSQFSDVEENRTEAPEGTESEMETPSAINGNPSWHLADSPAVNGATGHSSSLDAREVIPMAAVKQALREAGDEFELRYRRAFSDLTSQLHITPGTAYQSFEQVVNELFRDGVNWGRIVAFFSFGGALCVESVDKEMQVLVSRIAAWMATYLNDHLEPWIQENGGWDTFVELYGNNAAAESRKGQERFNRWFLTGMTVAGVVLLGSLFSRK
MCL1-BIM inh = inhibitors of human MCL1 binding to BIM-BH3 peptide; GST-MCL1 / FITC-Bim-BH3 fluorescence polarization; 320,000 compounds, 0.68% hits; inhibition, % at 10.9 µM;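 active means inhibition above the mean inhibition of all tested compounds plus 3 SD, set per campaign, cut at about 40% in these data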;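 further: 0% = DMSO wells and 100% = unlabeled Bim-BH3 peptide control; higher means more loss of mP so more displacement of Bim peptide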
GLD-1 RNA inh = GLD-1-TGE RNA interaction inhibition (C. elegans); Q17339; purified GLD-1 + fluorescein TGE RNA, fluorescence polarization; inhibition, % at 5.96 µM; 320,000 compounds, 0.44% hits;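 active means percent inhibition above a per-plate cutoff, the plate mean of test compounds plus 3 SD, cut at about 30% in these data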;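 further: 0% = DMSO wells with GLD-1 and probe and 100% = wells lacking GLD-1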
Numbers without * were called inactive; · = no result given. Compounds with a hit are over-represented: about 2.3% of the library has one in this group of screens.

SMILES | Bim-Mcl-1 | Mcl1 Noxa PPI | Mcl1-Bid inh | Bcl-xL primary | MCL1-BIM inh | GLD-1 RNA inh
Cn1cnnc1SCC(=O)Nc1cccc(S(=O)(=O)N2CCCCCC2)c1 | -5 | 6 | -25 | 5 | 5 | -9
COc1ccc(-c2nnc(-c3cc4c(ccc5ccccc54)oc3=O)o2)cc1 | 3 | 64* | 34 | 6 | 13 | -7
Cc1ccc(S(=O)(=O)Nc2ccc(Br)cc2C(NCC(=O)O)c2ccccc2)cc1 (stereo unspecified) | -4 | -22 | 1 | 1 | -1 | 4
COc1ccc(Nc2ncc(C(=O)N3CCN(c4ccc(F)cc4)CC3)c3ccccc23)cc1 | 0 | 12 | 99* | 1 | -5 | 3
COc1ccc(-n2cc(-c3ccccc3)[nH]c2=S)cc1 | -16 | 11 | -102 | -1 | -5 | 3
CCOC(=O)C1=C(COC(=O)Cc2ccc(Cl)cc2)NC(=O)NC1C (stereo unspecified) | · | · | · | -5 | -12 | 5
Cc1ccccc1N(C)S(=O)(=O)c1ccc2[nH]cc(C(=O)NCC3CCCO3)c(=O)c2c1 (stereo unspecified) | -1 | 42 | 66* | -1 | -6 | 6
COc1ccc(CCNc2nc(=S)[nH]c3cc(OC)c(OC)cc23)cc1OC | 27 | 80* | -23 | 9 | 10 | 2
CCc1ccc2[nH]c(=O)c(C(c3nnnn3CC3CCCO3)N3CCN4CCCC4C3)cc2c1 (stereo unspecified) | 1 | 10 | 95* | 7 | 6 | -2
Cc1ccc(NC(=O)CN2C(=O)S/C(=C/c3ccc(O)c([N+](=O)[O-])c3)C2=O)cc1C | -3 | 73* | 21 | · | · | ·
O=C1CC(=O)N(CCc2ccccc2)C(=O)N1CCc1ccccc1 | 0 | 13 | 9 | -63 | -70 | -47
Cc1cccn2c(=O)c(C=O)c(Cl)nc12 | · | -7 | 51* | 27 | 24 | 14
Cc1ccc2[nH]cc(S(=O)(=O)c3ccc(F)cc3)c(=O)c2c1 | · | · | · | 1 | -2 | -5
O=C1C=CC(=O)C(C2=C3C(=O)N(CCc4ccccc4)CC(=O)N3CCC2)=C1 | -7 | 84* | -49 | 20 | 20 | 6
N#CC1(C#N)C(C(N)=O)C1c1ccccc1 (stereo unspecified) | -1 | 5 | -31 | 1 | 0 | 1
CC(C)c1ccc(OCc2ccc(C(=O)O)o2)cc1 | · | 69* | -3 | 2 | -4 | 4
O=C(C1=C[C@@H](c2ccc3c(c2)OCO3)C[C@@H](OCCCCO)O1)N1CCN(Cc2ccc3c(c2)OCO3)CC1 | -4 | 3 | 14 | 0 | -2 | 3
Cc1noc(C)c1CSCC(=O)N(C)CC(=O)Nc1ccccc1C(F)(F)F | · | · | · | -1 | -2 | -1
COc1ccc(C2C3C(C)=NN=C3CC(C)(O)C2C(C)=O)cc1 (stereo unspecified) | -3 | 17 | 4 | 4 | -5 | 1
COC(=O)c1ccc(CNC(=O)C(NC(=O)c2ccco2)C(C)C)cc1 (stereo unspecified) | · | · | · | 6 | 3 | 0
Cc1ccc(C)c(C(=O)COC(=O)CCCC(=O)Nc2cc(C(F)(F)F)ccc2Cl)c1 | 27 | 13 | 94* | -1 | 5 | -3
O=c1c2ccccc2sc2nc(C3CCCCC3)n(Cc3ccco3)c(=O)c12 | 4 | -30 | 67* | · | · | ·
Cc1cc(NC(=O)CSc2nc(-c3ccc(F)cc3)cs2)no1 | 1 | 86* | -41 | -8 | -7 | -9
Cc1ccc(S(=O)(=O)N2CCN(C(=O)CN3CCCSc4ccccc43)CC2)cc1 | · | · | · | 5 | 6 | 8
COc1cc(NCCC(=O)c2cccs2)c(OC)cc1Cl | -1 | 86* | -28 | 3 | 2 | -1
SMILES | Bim-Mcl-1 | Mcl1 Noxa PPI | Mcl1-Bid inh | Bcl-xL primary | MCL1-BIM inh | GLD-1 RNA inh
CN(CC(=O)Nc1ccccc1Cl)C(=O)COC(=O)CSc1ccc(Cl)cc1 | · | · | · | -3 | -6 | 4
O=C1S/C(=C/c2ccc(N3CCOCC3)o2)C(=O)N1Cc1ccc(F)cc1 | 0 | 35 | 12 | -72 | -117 | -114
CCc1ccc(NS(=O)(=O)c2ccc3[nH]cc(C(=O)NCC4CCCO4)c(=O)c3c2)cc1 (stereo unspecified) | -4 | 16 | 54* | 4 | 4 | -5
CC(C)CNc1c(N)n(CC(C)C)c(=O)[nH]c1=O | -3 | 7 | -64 | · | · | ·
COC(=O)Cc1ccc(OC(=O)c2cccc(S(=O)(=O)N3CCN(C)CC3)c2)cc1 | · | · | · | 1 | -6 | 7
O=C(Cn1sc2ccccc2c1=O)NC12CC3CC(CC(C3)C1)C2 | -15 | 53* | 32 | 22 | 39 | 1
O=C(Nc1nccs1)c1ccc(COc2ccc(F)cc2)o1 | 24 | 56* | -7 | -12 | -6 | 4
CCc1c(C)nc(N2CCN(c3ccc(OC)cc3)CC2)[nH]c1=O | · | · | · | 0 | 14 | -3
COc1cc(NS(=O)(=O)c2ccc(NC(=S)NC(=O)c3sc4ccccc4c3Cl)cc2)ncn1 | -2 | 55* | -8 | 16 | 10 | 2
O=C(CCNC(=O)c1ccccc1)NNC(=O)c1ccccc1Br | · | · | · | · | · | -2
C/C(O)=C/c1nc2ccccc2[nH]c1=O | 0 | 4 | -25 | 3 | 2 | -9
Cc1[nH]c(=O)[nH]c(=O)c1NC(=O)c1sc2nc3c(C)cccc3cc2c1N | -5 | 36 | -59 | 8 | 14 | -13
O=C(Cc1ccc(Br)cc1)OCC(=O)N1CCOCC1 | · | · | · | · | · | 3
O=C(Nc1cccc(Oc2ccc(C(=O)O)c(C(=O)O)c2)c1)c1ccc(-c2ccccc2)cc1 | · | 80* | -49 | 8 | 12 | 4
COC(=O)CCC(=O)OC1(C)C(=O)C2=CN(Cc3ccco3)C(c3ccc(OC)cc3)=CC2=C(Br)C1=O (stereo unspecified) | · | · | · | 52* | 49* | 44*
CC(=O)NS(=O)(=O)c1ccc(NC(=O)CSc2ccccc2)cc1 | · | 9 | 2 | 3 | 3 | -1
O=C(Nc1cccc(C(=O)O)c1)/C(=C\c1ccc(F)cc1)NC(=O)c1ccco1 | · | · | · | 1 | 2 | 6
S=c1[nH]nc(-c2cccc(Cl)c2)n1CCN1CCCCC1 | -2 | -3 | 95* | -15 | -7 | 0
Cc1nn(CCc2nn[nH]n2)c2nc(-c3ccc(C4CCCCC4)cc3)cc(C(F)(F)F)c12 | 0 | -45 | 59* | 2 | 6 | 1
c1ccc2[nH]c(-c3ccncc3)nc2c1 | 1 | 5 | -47 | 2 | 10 | -1
Cc1cccc2c3nc4ccccc4nc3n(C)c12 | · | · | · | 49* | 40* | 14
Cc1cc(C(F)F)n2nc(C(=O)Nc3sc4c(c3C(N)=O)CCC4)nc2n1 | -12 | 74* | -87 | 12 | 30 | 1

Screening data deposited in PubChem by several laboratories.
